Experimental data published in ChEMBL document CHEMBL3988442, “University of Dundee, Small-Polar-MMV Screening Library” (2021).
The campaign covered roughly 38,000 compounds. About 1,200 (3.2%) showed an effect of 50% or more. The median lay at about -58%. This is one part of a sample in which strong results are shown more often than they occur.

The compounds below were run on Plasmodium falciparum (assay: Calibr Malaria Delayed Death Assay SOP). Conditions: concentration 4.99e-06 (unit not given; other assays of the set use mol/L).
Format: functional, organism-based
Design: scale not given: in the data most compounds retested in dose-response had high values
`Cc1ccc(C(C(=O)NCCN2CCCCCC2)N(C)C)cc1` (configuration not stated) was tested, and the “Percent Effect” value was 58.29%.
In the case of `Cc1ccc(CN2CCc3c(COC(C)C)nn(C)c3C2)s1.O=C(O)C(F)(F)F`, the “Percent Effect” value is reported as -19.42%.
In the case of `Cc1cc2n(n1)CC(CNC1CCN(C(=O)c3ccco3)CC1)CN2` (configuration not stated), the “Percent Effect” value is reported as -80.47%.
With `Clc1ccc(N2CCC(C3CCN(Cc4cccnc4)CC3)C2)nc1` (configuration not stated) the “Percent Effect” value was 9.118%.
With `COc1c(CNCc2ccccc2Cn2cncn2)c(C)nn1C` the “Percent Effect” value was -2.524%.
For `O=C(C1CCCO1)N1CCC2(CC1)COCCN2CC1CC1` (configuration not stated), the “Percent Effect” value was -162.7%.
In the case of `CCN1CCC(NC(=O)CN2CCCC(NS(C)(=O)=O)C2)CC1` (configuration not stated), the “Percent Effect” value is reported as -94.92%.
In the case of `O=C(CN1C[C@H]2CC[C@@H]1CN(Cc1ccccn1)C2)NCc1cccs1`, the “Percent Effect” value is reported as 67.17%.
In the case of `O=C(c1cccc2cn[nH]c12)N1CCCC1c1noc(C2CC2)n1` (configuration not stated), the “Percent Effect” value is reported as -53.04%.
`Cc1cc2n(n1)CC(CNC1CCN(c3ccccn3)CC1)CN2` (configuration not stated) was tested, and the “Percent Effect” value was -51.76%.
In the case of `CC(=O)C1(c2ccccc2)CCN(C(=O)CC2CNCCO2)CC1` (configuration not stated), the “Percent Effect” value is reported as -46.22%.
For `Cc1cc(C(=O)NCc2ccco2)nn1C`, the “Percent Effect” value was -62.29%.
`Cc1ccccc1C1CCN(CCNC(=O)CS(C)(=O)=O)C1` (configuration not stated) was tested, and the “Percent Effect” value was -6.702%.
With `COc1cccc(CCC(=O)Nc2cnc3c(c2)c(C)nn3C)c1OC` the “Percent Effect” value was -140.4%.
In the case of `Cc1cc(CNC(=O)NCc2cccs2)no1`, the “Percent Effect” value is reported as -38.54%.
With `CN(Cc1nccs1)c1nc(-c2ccccn2)nc2c1CCNCC2` the “Percent Effect” value was 83.34%.
In the case of `COc1nccc(N2CC[C@@H](N3CCC(O)CC3)[C@H](O)C2)c1C#N`, the “Percent Effect” value is reported as -80.42%.
With `COCCN(Cc1ccccc1)C(=O)c1cnn(C)c1C` the “Percent Effect” value was -75.6%.
For `CN1CCN(C2COC3(CCN(Cc4ccsc4)CC3)C2)CC1.O=C(O)C(F)(F)F.O=C(O)C(F)(F)F` (configuration not stated), the “Percent Effect” value was -16.23%.
`COc1cc(C)sc1C(=O)NCCC(=O)N(C)Cc1ccccc1` was tested, and the “Percent Effect” value was 58.21%.
In the case of `O=C(O)C(F)(F)F.O=S(=O)(C1CC1)N1C[C@H]2CCC[C@@]2(COCc2ccccn2)C1`, the “Percent Effect” value is reported as 2.137%.
`CCC(CNC(=O)c1cncc(Br)c1)N1CCc2ccccc2C1` (configuration not stated) was tested, and the “Percent Effect” value was 65.67%.
`Nc1cc(C(=O)NC2CCCN(CCCc3ccccc3)C2)ccn1` (configuration not stated) was tested, and the “Percent Effect” value was -86.42%.
For `CS(=O)(=O)CCCN(CCCO)C1CCc2ccccc21` (configuration not stated), the “Percent Effect” value was -127.8%.
In the case of `NCC1Cc2cc(-c3nccc(N4CCC(O)CC4)n3)cc(Cl)c2O1` (configuration not stated), the “Percent Effect” value is reported as 79.64%.
`CC(N)Cc1ccccc1Sc1ccc(O)cc1.CC(N)Cc1ccccc1Sc1ccc(O)cc1.O=C(O)C(=O)O` (configuration not stated) was tested, and the “Percent Effect” value was 71.69%.
With `COCC1COCCC12CCN(S(=O)(=O)c1ccc(C)cc1)CC2` (configuration not stated) the “Percent Effect” value was -77.98%.
With `CCN(CC)CCNC(=O)c1cnc(-c2ccccc2)nc1` the “Percent Effect” value was -36.61%.
`Cc1ccc2c(c1)CCC21CCN(C(=O)CN(C)C)CC1.O=C(O)C(F)(F)F` was tested, and the “Percent Effect” value was 50.73%.
`CC(C(=O)Nc1ccccc1Sc1ccccc1)S(C)(=O)=O` (configuration not stated) was tested, and the “Percent Effect” value was -117.7%.
`COc1ccc(-c2c(C)nn3c(=N)c(C#N)n[nH]c23)cc1OC` was tested, and the “Percent Effect” value was 87.26%.
For `O=C(O)C(F)(F)F.O=C(O)C(F)(F)F.O=C(O)C(F)(F)F.c1ccc(CN2C[C@@H]3COC[C@]3(COCc3ccncc3)C2)nc1`, the “Percent Effect” value was -55.25%.
For `CCS(=O)(=O)N1CCC2(CC1)CN(CC1CCOC1)c1ccccc12.O=C(O)C(F)(F)F` (configuration not stated), the “Percent Effect” value was 19.88%.
With `Cc1cc(C)n(-c2cncc(NCCNS(C)(=O)=O)n2)n1` the “Percent Effect” value was -82.28%.
In the case of `CCSc1cc(C(=O)NC2CCN(C(=O)c3ccncc3)CC2)ccn1`, the “Percent Effect” value is reported as -119%.
In the case of `COc1ccc(-c2c(C)nn3c(=N)c(C#N)n[nH]c23)cc1`, the “Percent Effect” value is reported as -120.8%.
`Clc1cccnc1N1CCC(C2CCN(Cc3cccnc3)CC2)C1` (configuration not stated) was tested, and the “Percent Effect” value was -53.88%.
In the case of `O=C(O)C(F)(F)F.O=C(O)C(F)(F)F.OCCN1CC2(CCN(CC3CC3)CC2)c2ccccc21`, the “Percent Effect” value is reported as -50.6%.
`COc1ccc(OC)c(-n2cnnc2CCN)c1` was tested, and the “Percent Effect” value was -39.19%.
For `CC(C)Nc1nc2c(cc1C(=O)O)CCN(Cc1ccsc1)CC2.O=C(O)C(F)(F)F.O=C(O)C(F)(F)F`, the “Percent Effect” value was -107.1%.
For `COc1cc(C)sc1C(=O)NCCNc1ccccc1`, the “Percent Effect” value was 14.03%.
In the case of `Cc1ccsc1CN(C)Cn1nccc1-c1cccnc1`, the “Percent Effect” value is reported as -75.2%.
In the case of `Cc1cc(-c2cc(S(=O)(=O)N3C[C@H](C4CC4)[C@@H](N)C3)c(C)s2)[nH]n1`, the “Percent Effect” value is reported as 61.47%.
For `CN(C)CC(=O)N1CCC2(CC1)Cc1ccccc1CN(C)C2=O.O=C(O)C(F)(F)F`, the “Percent Effect” value was -24.83%.
For `CN1CCCN(S(=O)(=O)c2cnn(C)c2)c2cc(Cl)ccc21`, the “Percent Effect” value was -19.46%.
With `CCn1cnnc1CNC(=O)N1CCN(c2cccc(C)c2)CC1` the “Percent Effect” value was -132.8%.
In the case of `Cc1nn(C)c2c(=O)n(CC(=O)NCCN3CCCCCC3)ccc12`, the “Percent Effect” value is reported as 8.921%.
`CN(C)C(=O)CN1CCCC1c1cccc(Cc2ccccc2F)n1` (configuration not stated) was tested, and the “Percent Effect” value was 67.28%.
For `c1cnc(N2CC3(CCN(C4CCOC4)CC3)c3ccccc32)nc1` (configuration not stated), the “Percent Effect” value was -111.6%.
In the case of `CN1CCN(Cc2ccc(Cl)cc2)CC1C(=O)O` (configuration not stated), the “Percent Effect” value is reported as -101.8%.
With `Cc1ccc(C(=O)N(Cc2cccnc2)C[C@@H]2CCC(=O)N2)s1` the “Percent Effect” value was -86.25%.
In the case of `COc1cccc(CN2C[C@@H]3COC[C@]3(COCc3ccccn3)C2)c1.O=C(O)C(F)(F)F.O=C(O)C(F)(F)F`, the “Percent Effect” value is reported as 58.94%.
For `CC1(C)CC(N(Cc2cccnc2)Cc2cccnc2)CC(C)(C)N1.O=C(O)CC(O)(CC(=O)O)C(=O)O`, the “Percent Effect” value was -10.22%.
In the case of `COC[C@@H]1CCC[C@@]12CN(C(=O)N1CCCC1)CCO2`, the “Percent Effect” value is reported as -140.1%.
In the case of `N#Cc1nc(COc2ccc3c(c2)OCO3)oc1NC1CC1`, the “Percent Effect” value is reported as -68.74%.
With `O=C(CCO)N1CCC2(CCc3ccc(-c4ccoc4)cc32)CC1` the “Percent Effect” value was -85.78%.
With `CCc1ncc2c(n1)CN(Cc1nnc(CC)o1)CC2` the “Percent Effect” value was -50.82%.
In the case of `Cc1nc(CCNC(=O)C2CC(=O)N(C(C)C)C2)cs1` (configuration not stated), the “Percent Effect” value is reported as -69.29%.
With `CCOc1cc(C(=O)N2CCCC(c3noc(CC)n3)C2)ccn1` (configuration not stated) the “Percent Effect” value was -108.4%.
`C[C@]1(O)CCN(Cc2cccnc2)C[C@@H]1Oc1cccc(F)c1` was tested, and the “Percent Effect” value was 9.643%.
For `O=C(O)C(F)(F)F.O=C(O)C(F)(F)F.c1cncc(-c2ccc3c(c2)CCC32CCN(Cc3nccs3)CC2)c1`, the “Percent Effect” value was 47.52%.
`Cc1cc2n(n1)CC(CNC1CCN(Cc3ccccc3C)CC1)CN2` (configuration not stated) was tested, and the “Percent Effect” value was 70.36%.
With `O=C(CSc1nnc2n1N=CN(c1ccccc1)C2)c1ccccc1` the “Percent Effect” value was -130.4%.
With `Cc1ccn(CCC(=O)NCc2ccc(C)o2)n1` the “Percent Effect” value was -117.2%.
With `O=C(c1ccoc1)N1CC[C@H]2C[C@@H](c3ccncn3)O[C@@H]2C1` the “Percent Effect” value was -72.56%.
`Cc1cc2n(n1)CC(CNC1CCN(CCc3ccccc3)CC1)CN2` (configuration not stated) was tested, and the “Percent Effect” value was 67.68%.
For `Cc1nnsc1CN1C[C@H]2CC[C@@H]1CN(Cc1ccccn1)C2`, the “Percent Effect” value was -7.135%.
`Cc1nn(C)c(Oc2ccccc2)c1CNC1CCCCNC1=O` (configuration not stated) was tested, and the “Percent Effect” value was -0.05055%.
With `Cc1ccc(NC2CCN(C(=O)COC3CCCC3)CC2)nn1` the “Percent Effect” value was -115.6%.
`Cc1nnn2c1COC(CNC(=O)c1cccn1C)C2` (configuration not stated) was tested, and the “Percent Effect” value was -28%.
In the case of `CCOc1cccc(C(C)NCc2c(C)nn(C)c2N(C)C)c1` (configuration not stated), the “Percent Effect” value is reported as -4.179%.
In the case of `COc1cccc(CNC(C)Cn2cccn2)c1OC.Cl` (configuration not stated), the “Percent Effect” value is reported as -25.91%.
With `COc1ccc(C(C)NCc2c[nH]nc2C)cc1Br.Cl` (configuration not stated) the “Percent Effect” value was 17.2%.
`COc1cc(CNC(C)Cn2cccn2)cc(Cl)c1OC.Cl` (configuration not stated) was tested, and the “Percent Effect” value was -39.22%.
In the case of `COc1ccc(CNC(C)c2cccc(Br)c2)c(OC)c1OC.Cl` (configuration not stated), the “Percent Effect” value is reported as 66.18%.
For `COc1ccccc1CNC(C)c1ccc2[nH]c(=O)[nH]c2c1` (configuration not stated), the “Percent Effect” value was -107.7%.
In the case of `CCOc1cccc(C(C)NCc2ccc(OC)c(OC)c2OC)c1` (configuration not stated), the “Percent Effect” value is reported as 77.1%.
In the case of `COc1cc(CNC(C)Cn2cccn2)cc(OC)c1OC.Cl` (configuration not stated), the “Percent Effect” value is reported as -15.53%.
In the case of `COc1cc(CNC(C)c2cccc(Cl)c2)cc(OC)c1OC` (configuration not stated), the “Percent Effect” value is reported as 62.46%.
With `CC1c2ncc(CNC(=O)C3CC3)n2CCN1Cc1ccccn1.O=C(O)C(F)(F)F.O=C(O)C(F)(F)F` (configuration not stated) the “Percent Effect” value was -38.32%.
With `Cc1sc(CS(C)(=O)=O)nc1-c1ccc(Cl)cc1` the “Percent Effect” value was -81.11%.
With `Cc1cc(N2CCC3(CCCN(C4CCOCC4)C3=O)C2)ccn1` (configuration not stated) the “Percent Effect” value was -85.7%.
For `Cc1cc(NC(=O)N2CCCC2CN2CCOCC2)nn1C` (configuration not stated), the “Percent Effect” value was -54.38%.
In the case of `Cc1n[nH]cc1CNC1CCN(c2cccc(C(F)(F)F)c2)CC1`, the “Percent Effect” value is reported as 62.67%.
In the case of `COc1cccc(-c2n[nH]cc2CNC2CCN(C3CC3)CC2)c1.Cl`, the “Percent Effect” value is reported as 18.36%.
With `Cc1n[nH]cc1CNC1CCN(c2ccc(F)cc2)CC1.Cl` the “Percent Effect” value was -38.43%.
`Cn1[nH]c(Br)c2/c(=N\CCN)ncnc1-2` was tested, and the “Percent Effect” value was -80.01%.
In the case of `CN(Cc1nnc(C2CC2)n1C)C1CCN(CCc2ccccc2)C1` (configuration not stated), the “Percent Effect” value is reported as -85.28%.
In the case of `CN(C(=O)CCc1ccncc1)C1CCCN(CCc2ccccc2)C1` (configuration not stated), the “Percent Effect” value is reported as -32.08%.
`CCn1ccnc1CN(C)C1CCCN(CCc2ccccc2)C1` (configuration not stated) was tested, and the “Percent Effect” value was 76.22%.
For `CN(C(=O)c1cccnc1)C1CCCN(CCc2ccccc2)C1` (configuration not stated), the “Percent Effect” value was -66.95%.
With `CN(C(=O)CSc1ccccn1)C1CCCN(CCc2ccccc2)C1` (configuration not stated) the “Percent Effect” value was -11.51%.
`O=C(NCCOc1ccc(Cl)cn1)NCCc1ccccn1` was tested, and the “Percent Effect” value was -11.42%.
`O=c1cc2c(nn1CN1CCSCC1)CCC2` was tested, and the “Percent Effect” value was -0.0745%.
With `CN(C)C1CCCN(C(=O)NCCc2cc(F)ccc2F)C1` (configuration not stated) the “Percent Effect” value was -83%.
In the case of `CC(=O)N1CC(C)CN(C(=O)c2cnccn2)c2ccccc21` (configuration not stated), the “Percent Effect” value is reported as -30.69%.
With `Cn1nccc1NC(=O)c1cccc(CN2C[C@H]3CC[C@@H](C2)N3)c1` the “Percent Effect” value was -132.7%.
